Results filed as inconclusive are left out. Activity calls are given as the source filed them. The calls were made as follows: active = hit-call score of the fitted dose curve at least 0.9, where 1 is the maximum; inconclusive = response in the unintended direction; inactive = score below 0.9.
Experiment: TOX21_p53_BLA_p5_viability: Viability Assessment in the Tox21 HCT-116 p53 Agonism Beta-lactamase Assay, Phase 5 (AID 2283600)
How it was run: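 Viability came from CellTiter-Glo ATP luminescence, read after 30 min at room temperature. Before this, HCT-116 p53-bla cells (4000/well) had 16 hours of compound exposure at 37C, with DMSO stocks diluted 217-fold on transfer.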

| SMILES | outcome |
| --- | --- |
| CC[C@@H]([C@H](C)O)n1ncn(-c2ccc(N3CCN(c4ccc(OC[C@@H]5CO[C@@](Cn6cncn6)(c6ccc(F)cc6F)C5)cc4)CC3)cc2)c1=O | inactive |
| COc1ccc(CCN(C)CCCC(C#N)(c2cc(OC)c(OC)c(OC)c2)C(C)C)cc1OC (stereo unspecified) | inactive |
| CCN(O)CC | inactive |
| CN1CCN(C2Cc3ccccc3Sc3ccc(Cl)cc32)CC1 (stereo unspecified) | inactive |
| O=S(=O)(O)c1ccc2c(N=Nc3ccc(S(=O)(=O)O)c4ccccc34)c(O)c(S(=O)(=O)O)cc2c1 | inactive |
| CC1(C)S[C@@H]2[C@H](N3C(=O)C(c4ccccc4)NC3(C)C)C(=O)N2[C@H]1C(=O)O (stereo partly specified) | inactive |
| Cc1nc(C)c(C)nc1C | inactive |
| C[C@@H]1C[C@H]2[C@@H]3CCC4=CC(=O)C=C[C@]4(C)[C@@]3(Cl)[C@@H](O)C[C@]2(C)[C@@]1(OC(=O)c1ccco1)C(=O)CCl | inactive |
| CCOC(=O)Cc1ccc(-c2ccccc2)cc1 | inactive |
| OCC(S)CS (stereo unspecified) | inactive |
| CCCCC(=O)OCC(=O)[C@H]1[C@H](C)C[C@H]2[C@@H]3C[C@H](F)C4=CC(=O)C=C[C@]4(C)[C@@]3(F)[C@@H](O)C[C@@]21C | inactive |
| OC(CCN1CCCCC1)(c1ccccc1)C1CC2C=CC1C2 (stereo unspecified) | inactive |
| Cc1nc2ccccn2c(=O)c1CCN1CCC(C(=O)c2ccc(F)cc2)CC1 | inactive |
| CC(C)(C)NCC(O)COc1ccc(NC(=O)NC2CCCCC2)cc1 (stereo unspecified) | inactive |
| NS(=O)(=O)c1cc(C2(O)NC(=O)c3ccccc32)ccc1Cl (stereo unspecified) | inactive |
| CCC(=O)OCC(=O)[C@@]1(OC(=O)CC)[C@H](C)C[C@H]2[C@@H]3CCC4=CC(=O)C=C[C@]4(C)[C@@]3(F)[C@@H](O)C[C@@]21C | inactive |

Source: PubChem BioAssay (EPA / NIEHS)
